tim10-1 inh: growth inhibitors of tim10-1 mutant yeast, primary screen, luminescence, uHTS; hit rate 2.2% among 330,000; AID 463190, 2010; S. cerevisiae tim10-1 ts strain growth, BacTiter-Glo, 24 h; inhibition, % at 20 µM;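 active = inhibition of at least 40%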;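 also: mutant grown at 25 °C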
PfHsp90 set2: growth inhibition of PfHsp90-expressing yeast, primary screen, antimalarial PfHsp90 inhibitor project, S. cerevisiae, BacTiter-Glo luminescence, single point, set 2; BacTiter-Glo ATP, 48 h; yeast lacking PDR1 and PDR3 efflux regulators; hit rate 0.32% among 310,000; inhibition, % at 9.4 µM;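 active = every replicate shows inhibition above about 80%, whatever the replicate mean, limit read from the data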
tim23-1 inh: growth inhibitors of tim23-1 mutant yeast, primary screen, luminescence, uHTS; S. cerevisiae tim23-1 growth, BacTiter-Glo luminescence, 24 h; inhibition, % at 20 µM; hit rate 1.3% among 330,000; AID 463212, 2010;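 active = growth inhibition of the mutant yeast at or above 50%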;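 also: temperature-sensitive mutant grown at 25 °C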
NALP1 inh: NALP1 inflammasome inhibitors in reconstituted yeast, colorimetric, S. cerevisiae, triplicate retest; hit rate 0.61% among 280,000; S. cerevisiae NALP1/ASC/caspase-1 growth, X-gal OD620, 72 h; inhibition, % at 10 µM; in the data active = inhibition mostly above about 24%, no sharp cut-off; inactive = mostly below about 32%
TIM10 inh: growth inhibitors of isogenic TIM10 control yeast, primary screen, counter-screen for tim10-1 yeast inhibitor project, luminescence, uHTS. hit rate 1.4% among 330,000. inhibition, % at 10 µM. AID 463195, 2010. S. cerevisiae TIM10 strain growth, BacTiter-Glo luminescence, 24 h;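 active = inhibition of 40% or more at the single tested concentration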;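 also: wild-type TIM10 isogenic control strain grown at permissive 25 °C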
NLRP3 yeast inh: NALP3 inflammasome inhibitors in reconstituted yeast, primary screen, luminescence, uHTS. Yeast reconstituted NLRP3/ASC/caspase-1, beta-gal luminescence, 24 h. hit rate 0.39% among 330,000. inhibition, % at 10 µM;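 active = inhibition of 50% or more; inactive = inhibition below 50%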
tim10-1 conf: growth inhibitors of tim10-1 mutant yeast, confirmation, single concentration, luminescence, S. cerevisiae. shares compounds with tim10-1 inh. S. cerevisiae tim10-1 ts strain growth, BacTiter-Glo, 24 h. inhibition, % at 20 µM. hit rate 56% among 7,400. AID 463213, 2010;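 active = inhibition of yeast growth at or above a set limit in either of two repeat tests at 20 µM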;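 also: tim10-1 mutant grown at permissive 25 °C to find synthetic lethal compounds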
Of the large screens only hits and unclear results are named; the others gave an inactive call (follow-up assays come after a bar, where shown). Only some compounds are listed: those with a hit (about 4.1% of all), similar ones and a draw of the others.

COc1cc(OC)cc(C(=O)NNC(=O)CNC(=O)c2cccs2)c1	none (no result: NALP1 inh)
CC(C)c1ccc(/C=C2\C(=O)N(CCN3CCOCC3)C(=S)N2C)cc1	tim10-1 inh 45 | tim10-1 conf 40
Cc1cc2nc(-c3ccc4c(c3)CCC4)ccn2n1	tim10-1 inh 41 | tim10-1 conf inactive
Cc1ccc(C)c(N2CCN(C(=O)CCC(=O)Nc3nnc(C(F)(F)F)s3)CC2)c1	tim10-1 inh 55 | tim10-1 conf inactive
CCOc1ccccc1NC(=O)CN1CCCCCC1	none
COc1ccc2cc(C(=O)N3CCN(c4ccccc4F)CC3)[nH]c2c1	none
CC(C)CC1Nc2ncnc(N3CCCCC3)c2N(Cc2ccc(Br)cc2)C1=O (centres undefined)	tim10-1 inh 41 (no result: NALP1 inh) | tim10-1 conf 32
Cc1ccnc(NC(=O)c2ccc(C(=O)c3ccccc3)cc2)c1	none (no result: NALP1 inh)
O=C(c1cccc(Cl)c1)N1CCCC(C(=O)N2CCN(c3ccccc3)CC2)C1 (centres undefined)	none
CCN(CC)CCNCC1C(=O)O[C@@H]2C[C@@]3(C)CCC[C@H](C)C3=C[C@H]12 (some centres undefined)	tim10-1 inh 51 | tim10-1 conf 37
CCC(=O)N1CCN(c2cc(N3CCCC3)c(F)cc2[N+](=O)[O-])CC1	none (no result: NALP1 inh)
CC1CCN(c2ccc3c(c2)S(=O)(=O)c2cccc(C(=O)NC4CC4)c2C3=O)CC1	none (no result: NALP1 inh)
COc1ccc(C(=O)C(C)N(C(=O)c2ccc(Cl)cc2Cl)N2C(=O)C3C4C=CC(C4)C3C2=O)cc1 (centres undefined)	tim10-1 inh 47 | tim10-1 conf inactive
COc1ccc(C(CNC(=O)CCC(=O)c2ccc(C)s2)N2CCOCC2)cc1 (centres undefined)	none (no result: NALP1 inh)
Cc1ccc(N=C2C(=O)Nc3ccc(C)c(Br)c32)cc1	tim10-1 inh 41 | tim10-1 conf 30
COc1cc(C2C=C(C34CC5CC(CC(C5)C3)C4)NC(=S)N2)cc(OC)c1OC (centres undefined)	none
CCOC(=O)c1c(NC(=O)CCN2CCOCC2)sc2c1CC(C)(C)OC2	tim10-1 inh 42 | tim10-1 conf inactive
CC(C)CC(=O)Nc1nnc(S(=O)(=O)N2CCCCCC2)s1	none
Cc1ccc(S(=O)(=O)NCC(=O)OCCOc2ccccc2F)cc1	none (no result: NALP1 inh)
COC(=O)CNC(=O)Cn1ccc2ccccc2c1=O	none
C=COC(=O)CSc1snc(SCC(=O)OC)c1C#N	tim10-1 inh 43 | tim10-1 conf inactive
Cc1ccc(S(=O)(=O)/N=C/c2cc(Br)ccc2O)cc1	none
O=C(NNC(=S)Nc1ccc(Br)cc1)c1ccccc1Br	tim10-1 inh 46.0 | tim10-1 conf inactive
COc1cccc(COC(=O)c2cc(=O)[nH]c3ccc(S(=O)(=O)N4CCOCC4)cc23)c1OC	none (no result: NALP1 inh)
CC1CN(CCCCOc2ccc(Cl)c3ccccc23)CC(C)O1 (centres undefined)	none
CCOc1ccc(NC(=O)CN(C)C(=O)C2CC(=O)N(Cc3ccco3)C2)cc1OCC (centres undefined)	none (no result: NALP1 inh)
Cc1[nH]c2ccc(F)cc2c1CCN(Cc1ccncc1)C(=S)Nc1ccc(F)cc1	tim10-1 inh 42 | tim10-1 conf inactive
CN(CC(=O)Nc1ccccc1Br)C(=O)CCSc1ccc(F)cc1	none (no result: PfHsp90 set2, NALP1 inh)
CCOC(=O)c1cc(-c2cccs2)nc2c1c(C)nn2-c1ccccn1	tim10-1 inh 52 | tim10-1 conf 40
COc1ccc(OCC(=O)Nc2ccc(S(=O)(=O)N3CCCCC3)cc2)cc1	tim10-1 inh 45 | tim10-1 conf 52
CC(/C=C1\SC(=S)N(NC(=O)c2cccc(O)c2)C1=O)=C\c1ccccc1	tim10-1 inh 51 | tim10-1 conf 31
Cc1cc(O)c(C(C[N+](=O)[O-])c2ccc(Cl)cc2Cl)c(=O)o1 (centres undefined)	tim10-1 inh 43 (no result: PfHsp90 set2) | tim10-1 conf inactive
COc1ccc(CN(C)C(=O)CNC(=O)CNC(=O)c2ccc(Cl)cc2Cl)cc1F	none
COC(=O)C1=C(C)N(c2cccc(Cl)c2)C(=O)C1	tim10-1 inh 52.2 | tim10-1 conf 33.6
CCC(C)N1C(=O)N(c2cccc(Cl)c2)C(C)(O)CC1(C)C (centres undefined)	none
CC1CCc2nc(NC(=O)C3COc4ccccc4O3)sc2C1 (centres undefined)	tim10-1 inh 49.2 | tim10-1 conf inactive
Cc1c(C(=O)Nc2nonc2-c2ccc(F)cc2)oc2ccc(F)cc12	tim10-1 inh 44 | tim10-1 conf inactive
CCN(Cc1ccncc1)Cc1c(O)ccc2cc(Br)ccc12	tim10-1 inh 46 (no result: PfHsp90 set2) | tim10-1 conf inactive
COc1ccc(NC(=O)CSc2nc3scc(C)c3c(=O)[nH]2)cc1	none
CNC(=O)CSc1nnc(-c2ccccn2)n1Cc1ccco1	none
CN(C)S(=O)(=O)c1cccc(NC(=O)c2ccc3c(c2)OCCO3)c1	none (no result: NALP1 inh)
OCCCCC#Cc1c(-c2ccsc2)sc2ccccc12	none
O=C(NC1CCCCC1)C(c1cccs1)N(Cc1cccs1)C(=O)c1cccs1 (centres undefined)	tim10-1 inh 45.4 | tim10-1 conf 26.5
COc1ccc(OC)c(C(=O)c2coc3ccc(O)c(CN(C)C)c23)c1	none
COc1ccc(-n2ncc(S(=O)(=O)c3ccccc3)c2-c2ccc(Cl)cc2)cc1	tim10-1 inh 41 | tim10-1 conf inactive
O=C(Cc1ccsc1)NCC(=O)Nc1ccc(F)c(F)c1	none
CCOc1ccccc1NC(=O)C(OC(=O)c1ccc(O)cc1)c1ccccc1 (centres undefined)	tim10-1 inh 42 | tim10-1 conf 38
c1ccc(CNc2ncnc3sc4c(c23)CCCC4)nc1	tim10-1 inh 45 | tim10-1 conf 36
Cc1ccc(CNC(=O)COc2cc(O)c3c(c2)OC(C)(C)CC3=O)cc1	tim10-1 inh 44.0 | tim10-1 conf inactive
Cc1onc(-c2ccccc2)c1C(=O)Nc1cccc(OC(C)C)c1	none
C/C(=N\OC(=O)NC(C)C)c1sc(-c2ccccc2)nc1C	none
COC(=O)C1=C(C)N(Cc2ccccc2)C(=NCc2ccccc2)N[C@H]1c1cccc(F)c1	none
O=C(Nc1ncnc2sc3c(c12)CCCCC3)c1ccc(F)cc1	tim10-1 inh 45 (no result: PfHsp90 set2) | tim10-1 conf 32
Cc1cc(N=Nc2ccc(Cl)cc2)cc(CN2CCCC2)c1O	tim10-1 inh 44 | tim10-1 conf inactive
CCCC(=O)C1=C(O)C(C(=O)OC)C(C)(C)CC1=Nc1ccc(N)cc1 (centres undefined)	tim10-1 inh 42 (no result: PfHsp90 set2) | tim10-1 conf inactive
Cc1cc2ncn(C(=O)c3c(-c4c(Cl)cccc4Cl)noc3C)c2cc1C	none
